Compound activity (PubChem BioAssay)
FLuc counter – qHTS profiling assay for firefly luciferase inhibitor/activator using purifed enzyme and Km concentrations of substrates (counterscreen for miR-21 project); Luciferin 4-monooxygenase (Photinus pyralis), P08659; actives 6.9% (n = 360,000); purified FLuc, Km substrates, luminescence inhibition; Potency, µM (doses to about 57.5 µM), actives largely listed as inhibitors; AID 588342, 2011; also: nearly all actives have a fitted effect of over 55% in size
Target sequence (P08659 whole entry, looked up): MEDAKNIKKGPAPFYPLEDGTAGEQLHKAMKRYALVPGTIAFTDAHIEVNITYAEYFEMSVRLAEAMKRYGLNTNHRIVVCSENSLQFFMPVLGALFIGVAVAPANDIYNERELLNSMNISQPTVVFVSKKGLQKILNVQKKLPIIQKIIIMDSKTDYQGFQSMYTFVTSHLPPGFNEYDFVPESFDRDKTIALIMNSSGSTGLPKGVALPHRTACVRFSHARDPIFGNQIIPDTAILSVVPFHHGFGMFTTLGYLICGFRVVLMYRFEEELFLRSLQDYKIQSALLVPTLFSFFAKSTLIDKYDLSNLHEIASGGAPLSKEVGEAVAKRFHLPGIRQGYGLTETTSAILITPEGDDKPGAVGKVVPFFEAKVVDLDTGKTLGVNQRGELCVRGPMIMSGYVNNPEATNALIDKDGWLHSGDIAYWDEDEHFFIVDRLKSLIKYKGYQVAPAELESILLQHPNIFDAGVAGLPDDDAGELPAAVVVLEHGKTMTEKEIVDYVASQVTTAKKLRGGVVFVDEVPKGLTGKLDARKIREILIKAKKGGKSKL
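Purified P. pyralis luciferase, 10 nM final, with Km-level 10 uM D-luciferin and 10 uM ATP in 50 mM Tris acetate pH 7.5, 10 mM Mg acetate, 0.01% Tween-20, 0.05% BSA; 6-point qHTS titration about 60 µM downward; luminescence read.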
Luc counter – Counterscreen for Luciferase (Kinase-Glo TM) Inhibition; Luciferin 4-monooxygenase (Photuris pensylvanica), Q27757; Kinase-Glo luciferase, ATP luminescence, 8 min; Potency, µM (doses to about 38.3 µM), hits mostly inhibitors; actives 0.28% (n = 200,000); AID 1379, 2008; also: nearly all actives have a fitted effect of over 60% in size
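Light output from Kinase-Glo luciferase with luciferin and 10 uM ATP in 50 mM imidazole pH 7.2, KCl, MgCl2, Tween 20, BSA; compound pin-delivered, 8-min ambient incubation, then luminescence read.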
Rab9 prom act – qHTS Assay for Rab9 Promoter Activators | actives 2.8% (n = 320,000) | Potency, µM (top dose mostly 9.22 µM), usual class: activators | Huh7 Rab9 promoter-luciferase reporter, luminescence, 24 h | AID 485297, 2010; also: nearly all actives have a fitted effect of over 60% in size
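Measured in stably transfected Huh7 cells bearing a Rab9 promoter–luciferase construct: 24 h compound treatment at 37 °C, followed by luminescence detection.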
NPC1 prom act – qHTS Assay for NPC1 Promoter Activators; Potency, µM (titrated, usually from 9.22 µM), usual class: activators; actives 2.4% (n = 320,000); Huh7 NPC1 promoter luciferase reporter, 24 h; AID 485313, 2010; also: nearly all actives have a fitted effect of over 60% in size
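Huh7 reporter cells (NPC1 promoter driving luciferase) are dosed with compound for 24 h at 37 °C, 5% CO2; luciferase detection reagent is then added and luminescence measured after 10 min at ambient temperature.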
SMN2 splice up – qHTS Assay for Enhancers of SMN2 Splice Variant Expression; actives 2.8% (n = 210,000); HEK293 SMN2-luciferase splicing reporter, luminescence, 30-36 h; Potency, µM (doses to about 46.1 µM), usual class: activators; also: nearly all actives have a fitted effect of over 55% in size
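HEK293 cells carry an SMN2 […]–luciferase reporter in which exon 7 inclusion puts luciferase in frame. Cells were plated 10-12 h before compound addition, then incubated 30-36 h at 37C. ONE-Glo luminescence was read; sodium butyrate at 4.5 mM final served as control.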
ELG1 genotox – qHTS screen for small molecules that induce genotoxicity in human embryonic kidney (HEK293T) cells expressing luciferase-tagged ELG1; HEK293T ELG1-luciferase reporter, luminescence, 16 h; actives 1.3% (n = 330,000); Potency, µM (highest dose often 46 µM), hits mostly activators; also: nearly all actives have a fitted effect of over 60% in size
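Genotoxic stress is detected as increased luminescence from luciferase-tagged ELG1 in HEK293T cells, measured with ONE-Glo after a 16 hr treatment at 37 °C.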
Numbers stand for hits; . = inactive; ? = inconclusive; / = no result given; ! = not confirmed by another sample; [ ] = another dose, or the depositor's remark. Shown are actives, neighbours in structure and some others; about 7.3% of the full set was active somewhere. Calls follow the shape of the dose curve; as a rule, active = well fitted curve in the direction sought with a large enough effect; inconclusive = small, poorly fitted or top-dose-only effect, or another doubt; inactive = no such curve, though single readings can be large; an effect the other way counts as inactive or inconclusive.

SMILES	FLuc counter	Luc counter	Rab9 prom act	NPC1 prom act	SMN2 splice up	ELG1 genotox
CC1=CC(C)=Nc2ccccc2N1	17µM	.	.	.	.	16µM
COc1cccc2cc(C(=O)NCc3ccco3)c(=Nc3ccc(C(=O)O)cc3)oc12	?	.	.	.	.	21µM
CCCCc1nc2c(c3c1C[C@H](C)OC3)CN(C(=O)c1cccnc1)CC2	/	.[7.66 µM]	/	/	.[9.22 µM]	/
Cc1cc(=O)n2nc(N(C)CC(=O)NCc3cccc(Br)c3)sc2n1	.	/	/	/	.	/
Cc1cccc2sc(NNC(=O)c3ccc4c(c3)OCCO4)nc12	?	.	.	.	.	.
COc1cccc(Nc2ncnc3ccccc23)c1	10.7µM	.	?	?	14.1µM	4.61µM
COCCn1c(COc2ccc(C)cc2)nc2ccccc21	9.5µM	.	?	?	.	.
Fc1ccc(-c2nc(-c3cccs3)no2)cc1	1.3µM	/	1.8µM	2µM	/	?
O=C(Cn1cc(SCc2ccccc2F)c2ccccc21)N1CCCC1	17µM	/	/	/	/	/
CCN(C(=O)COC(=O)c1cc(-c2ccc(C)o2)nc2ccccc12)C1CCS(=O)(=O)C1 (centres undefined)	19µM	.	.	.	.	.
C(#Cc1ccc2c(c1)COc1c3ccccc3nn1-2)c1ccccc1	12µM	/	?	?	/	?
COc1ccc(CNC(=O)CSc2nc3ccc(OC)cc3[nH]2)cc1	.	/	.	.	/	.
O=C(O)/C=C/c1cn(-c2ccccc2)nc1-c1ccc(-c2ccc([N+](=O)[O-])cc2)o1	9.53µM	/	.	.	/	.
CCC(CC)C(=O)Nc1cc(-c2cn3cccnc3n2)ccc1OC	.	/	/	/	/	/
O=[N+]([O-])c1ccc(C2=Nc3cc(Cl)ccc3OC2)cc1	15.1µM	.	.	.	.	.
CCCOc1ccc(OC(=O)c2ccc(Br)o2)cc1	9.53µM	.	.	.	.	.
Cc1cccc(Nc2nc(N)nc(CSC(=S)N3CCOCC3)n2)c1	.	/	?	?	/	.
Cc1ccc(C(=O)CCC2CCCCC2=O)cc1 (centres undefined)	13µM	.	?	?	.	21µM
Clc1ccccc1-c1nnc2sc(-c3ccc4c(c3)OCO4)nn12	?	.	.	.	?	?
COc1cc2c(C=O)c3c4c(cc(OC)c(OC)c4c2cc1OC)CCN3C	/	.	/	/	/	/
Cc1cc(F)ccc1NC(=O)c1sc2nc(-c3cccs3)ccc2c1N	.	/	/	/	10µM	/
O=C(N/N=C/c1cn(-c2ccccc2)nc1-c1cccs1)c1ccccc1F	21.3µM	.	.	.	.	.
CC1CC(C)(C)NC(=S)N1CCCC(=O)Nc1ccc2c(c1)OCCO2 (centres undefined)	27µM	.	?	.	.	?
NC(=O)C1CCN(c2nc(-c3ccc(F)cc3)cs2)CC1	.	/	1.41µM!	2.24µM!	/	.
Cc1cccc(NC(=O)CSc2cn(CC(=O)N3CCOCC3)c3ccccc23)c1C	.	/	/	/	/	/
SMILES	FLuc counter	Luc counter	Rab9 prom act	NPC1 prom act	SMN2 splice up	ELG1 genotox
CN(C)S(=O)(=O)c1ccc(C(=O)NCCSc2c(-c3ccc(Br)cc3)[nH]c3ccccc23)cc1	.	/	/	/	.	/
O=C(NNC(=O)c1ccccc1Br)c1ccncc1	.	/	.	.	/	.
Cc1ccc(NC(=O)CC2Nc3cc(C)c(C)cc3NC2=O)c(C)c1 (centres undefined)	.	/	/	/	.	/
Cc1noc(C)c1C(=O)N1CCC2(CCN(C(=O)NC(C)C)CC2)CC1	/	.	/	/	.	/
CC(=O)c1ccc(OCc2cc(=O)n3ccsc3n2)cc1	?	.	4µM	?	?	?
O=C(Cc1ccccc1[N+](=O)[O-])NCc1ccc(Cl)cc1Cl	6.01µM	/	3.55µM	3.98µM	/	?
Cc1cccc(/C=N/NC(=O)c2ccc(F)cc2)n1	12µM	/	.	.	/	.
O=C(Nc1nc(=O)[nH]s1)c1ccccc1	.	.	.	.	.	.
Cc1ccc(NC(=O)c2ccc(OCc3c(C)noc3C)cc2)cc1	.	/	.	.	/	.
NS(=O)(=O)c1ccc(CCNC(=O)c2nc(SCc3ccccc3F)ncc2Cl)cc1	.	/	/	/	.	/
COc1cccc(C2=NN(S(C)(=O)=O)C(c3cn(-c4ccccc4)nc3-c3cccs3)C2)c1 (centres undefined)	?	/	/	/	.	/
